Reference: PubChem BioAssay AID1159580 (chemical genetic matrix, 2015)
Where “and” joins values, the source holds several entries; their conditions need not be identical. Equal values may be shown once. Out of some 5,500 compounds screened, about 2,000 (36%) were called active. About 18% were inconclusive and are not listed. Cut-off read from the data, not from the text of the source: active = normalized growth mostly below about 0.91 (no sharp cut-off); inconclusive = no clear call, values can overlap the other calls; inactive = mostly above about 0.92. The list shows a part of the results.

Assay: chemical genetic growth profiling, strain panel (AID 1159580);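 note: tested at 20 µM; growth read once vehicle control cultures reached saturation at 30 °C; 1 = growth at the plate median or of vehicle wells; lower values mean less growth of the strain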
Conditions: growth OD

Measured: normalized growth

COc1cc(OC)c2c(c1)OC(c1ccccc1)CC2=O (stereo unspecified)
inactive: S. cerevisiae deletion strains, locus YBR021W, strain FUR4, stronger effect = lower value 0.99 | S. cerevisiae deletion strains, locus YBR229C, strain ROT2, stronger effect = lower value 0.986 | S. cerevisiae deletion strains, locus YCL029C, strain bik1, stronger effect = lower value 1.03 | S. cerevisiae deletion strains, locus YDL035C, strain GPR1, stronger effect = lower value 0.988 | S. cerevisiae deletion strains, locus YDL074C, strain BRE1, stronger effect = lower value 0.994 | S. cerevisiae deletion strains, locus YDL101C, strain DUN1, stronger effect = lower value 0.989 | S. cerevisiae deletion strains, locus YDL185W, strain tfp1, stronger effect = lower value 1.01 | S. cerevisiae deletion strains, locus YDL192W, strain arf1, stronger effect = lower value 0.979 | S. cerevisiae deletion strains, locus YDR101C, strain arx1, stronger effect = lower value 1.02 | S. cerevisiae deletion strains, locus YDR150W, strain NUM1, stronger effect = lower value 0.983 | S. cerevisiae deletion strains, locus YDR162C, strain NBP2, stronger effect = lower value 0.987 | S. cerevisiae deletion strains, locus YDR318W, strain mcm21, stronger effect = lower value 0.988 | S. cerevisiae deletion strains, locus YDR388W, stronger effect = lower value 0.999 | S. cerevisiae deletion strains, locus YDR502C, strain sam2, stronger effect = lower value 1 | S. cerevisiae deletion strains, locus YEL061C, strain CIN8, stronger effect = lower value 0.984 | S. cerevisiae deletion strains, locus YER110C, stronger effect = lower value 1.01 | S. cerevisiae deletion strains, locus YER155C, strain BEM2, stronger effect = lower value 0.996 | S. cerevisiae deletion strains, locus YER167W, strain BCK2, stronger effect = lower value 0.994 | S. cerevisiae deletion strains, locus YGL078C, strain dbp3, stronger effect = lower value 1.01 | S. cerevisiae deletion strains, locus YGL086W, strain mad1, stronger effect = lower value 1 | S. cerevisiae deletion strains, locus YGL248W, strain PDE1, stronger effect = lower value 0.987 | S. cerevisiae deletion strains, locus YGR135W, strain pre9, stronger effect = lower value 0.977 | S. cerevisiae deletion strains, locus YGR252W, strain gcn5, stronger effect = lower value 1.01 | S. cerevisiae deletion strains, locus YHR030C, strain SLT2, stronger effect = lower value 0.987 and 0.965 | S. cerevisiae deletion strains, locus YHR079C, strain IRE1 (second series), stronger effect = lower value 1.01 | S. cerevisiae deletion strains, locus YHR079C, strain IRE1, stronger effect = lower value 0.963 | S. cerevisiae deletion strains, locus YHR094C, strain hxt1, stronger effect = lower value 1.01 | S. cerevisiae deletion strains, locus YHR129C, strain ARP1, stronger effect = lower value 0.986 | S. cerevisiae deletion strains, locus YHR200W, strain rpn10, stronger effect = lower value 0.997 | S. cerevisiae deletion strains, locus YIL066C, strain RNR3, stronger effect = lower value 0.983 | S. cerevisiae deletion strains, locus YIL073C, strain SPO22, stronger effect = lower value 1.03 | S. cerevisiae deletion strains, locus YIL125W, strain kgd1, stronger effect = lower value 1.01 | S. cerevisiae deletion strains, locus YIR030C, strain dcg1, stronger effect = lower value 1 | S. cerevisiae deletion strains, locus YJL095W, strain BCK1, stronger effect = lower value 0.932 and 0.982 | S. cerevisiae deletion strains, locus YJL134W, strain LCB3, stronger effect = lower value 0.985 | S. cerevisiae deletion strains, locus YJL168C, strain set2, stronger effect = lower value 1 | S. cerevisiae deletion strains, locus YJL187C, strain SWE1 (second series), stronger effect = lower value 0.994 | S. cerevisiae deletion strains, locus YJR043C, strain POL32, stronger effect = lower value 1 | S. cerevisiae deletion strains, locus YJR066W, strain TOR1, stronger effect = lower value 0.93 | S. cerevisiae deletion strains, locus YJR075W, strain HOC1, stronger effect = lower value 0.992 | S. cerevisiae deletion strains, locus YKL009W, strain mrt4, stronger effect = lower value 0.996 | S. cerevisiae deletion strains, locus YKL068W, stronger effect = lower value 0.994 | S. cerevisiae deletion strains, locus YKL085W, strain MDH1 (second series), stronger effect = lower value 0.991 | S. cerevisiae deletion strains, locus YKL085W, strain MDH1, stronger effect = lower value 0.991 | S. cerevisiae deletion strains, locus YKL190W, strain CNB1, stronger effect = lower value 0.984 | S. cerevisiae deletion strains, locus YKR001C, strain vps1, stronger effect = lower value 0.951 | S. cerevisiae deletion strains, locus YLR039C, strain RIC1, stronger effect = lower value 0.842 | S. cerevisiae deletion strains, locus YLR058C, strain SHM2, stronger effect = lower value 0.987 | S. cerevisiae deletion strains, locus YLR102C, strain apc9, stronger effect = lower value 1 | S. cerevisiae deletion strains, locus YLR113W, strain HOG1, stronger effect = lower value 1 | S. cerevisiae deletion strains, locus YLR262C, strain YPT6, stronger effect = lower value 0.836 | S. cerevisiae deletion strains, locus YLR268W, strain sec22, stronger effect = lower value 1.01 | S. cerevisiae deletion strains, locus YLR330W, strain CHS5, stronger effect = lower value 0.98 | S. cerevisiae deletion strains, locus YLR342W, strain FKS1 (second series), stronger effect = lower value 0.959 | S. cerevisiae deletion strains, locus YLR371W, strain rom2, stronger effect = lower value 1.02 | S. cerevisiae deletion strains, locus YLR418C, strain cdc73, stronger effect = lower value 1.03 | S. cerevisiae deletion strains, locus YML016C, strain PPZ1, stronger effect = lower value 0.983 | S. cerevisiae deletion strains, locus YML032C, strain rad52, stronger effect = lower value 1.02 | S. cerevisiae deletion strains, locus YML124C, strain tub3, stronger effect = lower value 1 | S. cerevisiae deletion strains, locus YMR078C, strain ctf18, stronger effect = lower value 1 | S. cerevisiae deletion strains, locus YMR223W, strain ubp8, stronger effect = lower value 0.983 | S. cerevisiae deletion strains, locus YMR307W, strain GAS1, stronger effect = lower value 0.902 | S. cerevisiae deletion strains, locus YNL067W, strain RPL9B, stronger effect = lower value 0.993 | S. cerevisiae deletion strains, locus YNL128W, strain TEP1, stronger effect = lower value 1.01 | S. cerevisiae deletion strains, locus YNL153C, strain GIM3, stronger effect = lower value 1 | S. cerevisiae deletion strains, locus YNL183C, strain NPR1, stronger effect = lower value 0.915 | S. cerevisiae deletion strains, locus YNL233W, strain BNI4, stronger effect = lower value 0.97 | S. cerevisiae deletion strains, locus YNL250W, strain rad50, stronger effect = lower value 1.03 | S. cerevisiae deletion strains, locus YNL271C, strain bni1, stronger effect = lower value 1 | S. cerevisiae deletion strains, locus YNL298W, strain CLA4, stronger effect = lower value 1.03 | S. cerevisiae deletion strains, locus YNL307C, strain MCK1, stronger effect = lower value 1 | S. cerevisiae deletion strains, locus YNR052C, strain pop2, stronger effect = lower value 0.989 | S. cerevisiae deletion strains, locus YOL006C, strain TOP1, stronger effect = lower value 0.848 | S. cerevisiae deletion strains, locus YOL012C, strain htz1 1.5 | S. cerevisiae deletion strains, locus YOL147C, strain pex11, stronger effect = lower value 1.01 | S. cerevisiae deletion strains, locus YOR061W, strain CKA2, stronger effect = lower value 0.983 | S. cerevisiae deletion strains, locus YOR069W, strain VPS5, stronger effect = lower value 0.984 | S. cerevisiae deletion strains, locus YOR136W, strain idh2, stronger effect = lower value 1.01 | S. cerevisiae deletion strains, locus YOR144C, strain elg1, stronger effect = lower value 1.01 | S. cerevisiae deletion strains, locus YOR184W, strain ser1, stronger effect = lower value 0.955 | S. cerevisiae deletion strains, locus YOR231W, strain MKK1, stronger effect = lower value 0.951 | S. cerevisiae deletion strains, locus YOR316C, strain cot1, stronger effect = lower value 1.01 | S. cerevisiae deletion strains, locus YPL055C, strain LGE1, stronger effect = lower value 1.01 | S. cerevisiae deletion strains, locus YPL241C, strain CIN2, stronger effect = lower value 0.978 | S. cerevisiae deletion strains, locus YPL256C, strain CLN2, stronger effect = lower value 0.972 | S. cerevisiae deletion strains, locus YPR119W, strain clb2, stronger effect = lower value 1.01 | S. cerevisiae deletion strains, locus YPR141C, strain kar3, stronger effect = lower value 1.01 | S. cerevisiae deletion strains, locus YPR163C, strain tif3, stronger effect = lower value 1.03 | S. cerevisiae deletion strains, locus YPR167C, strain met16, stronger effect = lower value 1 | S. cerevisiae deletion strains, strain wtn01, stronger effect = lower value 1.01 | S. cerevisiae strains, strain wild type, stronger effect = lower value 0.987
